Measured values reported in PubChem BioAssay.
Records with an inconclusive call do not appear. Activity calls are given as the source filed them.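 How the source made its calls, unless noted: active means inhibition over a set limit, the all-compound mean plus 3 SD, in both replicate runs; inconclusive means over that limit in just one replicate run; inactive means at or under that limit in both runs.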

How the values were obtained:
[1] = reducers of endogenous Her2 protein level, primary screen, SKBR3 breast tumor cells, AlphaScreen, ATP viability (AID 461;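 active means Her2 level under about 52% in both replicate screens, with viability over 70% of control, limit read from the data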;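 on Her2 level: lower value means less Her2 protein in the cells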;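 on viability: percent of carrier control wells set as 100% viability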); conditions: 18-24 h, measured here: SKBR3 viability, ATP luminescence, at 10 µM
[2] = biological target: Receptor tyrosine-protein kinase erbB-2 (Homo sapiens) (UniProt P04626); test: as above; conditions: 18-24 h, at 10 µM, stronger effect = lower value
[3] = SK-BR-3 cell growth inhibitors, pilot screen, 24 h, human (AID 572;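 active means viability at or below 10% of carrier control in both of two separate runs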;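 further: compound exposure lasted between 18 and 24 h rather than exactly 24 h; 100% = carrier-treated control wells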); conditions: SK-BR-3 viability, CellTiter-Glo luminescence, at 10 µM, stronger effect = lower value
[4] = HUVEC growth inhibition – cell-based, human, primary screen (AID 575;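 active means viability at or below 30% in both replicate assays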;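 further: 100% = median of untreated cell wells with 0.1% DMSO on each plate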); conditions: HUVEC proliferation, CellTiter-Glo luminescence, 72 h; at 10 µM; stronger effect = lower value
[5] = growth inhibitors of H69AR lung tumor, primary screen, human, duplicate replicates (AID 580;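 active means viability at or under a set limit in both replicates, limit being median viability minus 3 SD, cut at about 48% in these data, passing the limit was not always enough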;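 further: 100% = mean luminescence of untreated wells and 0% = no signal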); conditions: H69AR lung tumor cells viability, ATP luminescence, 72 h; at 10 µM; stronger effect = lower value
[6] = reversal of MRP1-mediated doxorubicin resistance, pilot screen, H69AR cells, doxorubicin co-treatment (AID 601;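 active means viability loss from added drug above about 55%, and viability with drug at most 40%, in both replicates, limit read from the data, passing the limit was not always enough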); conditions: CellTiter-Glo, 72 h, at 10 µM; for differential viability (reversal): stronger effect = higher value
[7] = 384-well plate pilot, post-Golgi transport modulator project, inhibition of yeast transport mutant growth (AID 636; in the data active means inhibition above about 31%); conditions: absorbance 615 nm, about 18 h, stronger effect = higher value
[8] = growth suppression of yeast trafficking mutant, preliminary HTS, modulators of trafficking downstream of Golgi apparatus project, 1536-format plate, OD 615 nm (AID 637; in the data active means inhibition above about 30%); conditions: yeast transport mutant growth, absorbance 615 nm, 18 h; stronger effect = higher value
[9] = OD615 S. cerevisiae growth inhibition, permissive medium, pilot counter-assay, permissive growth control for S. cerevisiae lifespan shortening project (AID 705;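 active means growth inhibition above 25% in both replicates, a cutoff set 3 SD above the mean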); conditions: OD615, 24 h, at 10 µM, stronger effect = higher value
[10] = Restrictive medium S. cerevisiae growth inhibition, OD615, pilot screen of yeast lifespan reduction project, restrictive growth control (AID 706;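 active means growth inhibition above a set limit, 3 SD over mean compound inhibition, in both replicates, cut at about 43% in these data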;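 further: modified DeaD lifespan yeast strain shifted to restrictive glucose medium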); conditions: OD615, 48 h, at 10 µM, stronger effect = higher value
[11] = viability gain of MRP-1-high H69AR cells under doxorubicin, pilot screen, MRP-1 activator project, CellTiter-Glo, duplicate (AID 807;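 active means viability increase at or above a cutoff of the median across tested compounds plus 3 SD, cut at about 8.5% in these data, passing the limit was not always enough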;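 further: compound pretreatment 18-22 h then 72 h combined with doxorubicin; 0% = doxorubicin alone and 100% = vehicle without doxorubicin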); conditions: H69AR viability with doxorubicin, CellTiter-Glo luminescence; at 10 µM; stronger effect = higher value
[12] = growth suppression of beta-catenin knockout HCT116, pilot screen, human colon tumor cells (AID 823;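 active means cell viability at or below a set limit in both duplicate runs, the limit being the all-compound median minus 4 SD, cut at about 23% in these data, passing the limit was not always enough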;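 further: 0% = wells killed by 20 µM Hyamine and 100% = untreated DMSO cell wells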); conditions: CellTiter-Glo, 60 h, at 10 µM, stronger effect = lower value
[13] = growth suppression of PTEN-deleted HCT116, pilot screen, cell-based, HCT116 clonal line, CellTiter-Glo (AID 824;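 active means viability at or below 27.92% in each of two runs, the all-compound median minus 4 SD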;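 further: 0% = 20 µM Hyamine control and 100% = vehicle cell control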); conditions: 60 h, at 10 µM, stronger effect = lower value
[14] = inhibitors of the yeast RAM network, pilot screen, dse1pr::URA3 reporter, 5-FOA selection (AID 869);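 further: 0% = DMSO wells with no growth and 100% = 10 µM 1-NA-PP1 with full growth; RAM network block rescues cells from 5-FOA so hits raise OD615 growth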; conditions: S. cerevisiae dse1pr::URA3 5-FOA growth, OD615, 2 d; at 10 µM; stronger effect = higher value; strain carries analog-sensitive mutant Cbk1 kinase
[15] = RAM signaling pathway blockade in yeast – S. cerevisiae, Pdr1DBD-CYC8 efflux-inhibited sensitized strain, primary screen (AID 1298;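 active means RAM network inhibition above 8.4% in each of two replicates, 3 SD over the compound average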;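 further: 0% = DMSO untreated cells without growth and 100% = 10 µM 1-NA-PP1 full growth; higher means more yeast growth rescued from 5-FOA killing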); conditions: S. cerevisiae cbk1-as DSE1-URA3 strain, 5-FOA growth OD615, 2 d; at 50 µM; stronger effect = higher value
[16] = H69AR cells + 2 uM doxorubicin, measured here: viability with 2 uM doxorubicin, stronger effect = lower value
[17] = H69AR cells, compound alone cytotoxicity

Sequence of Receptor tyrosine-protein kinase erbB-2 (Homo sapiens) (P04626 whole entry, looked up): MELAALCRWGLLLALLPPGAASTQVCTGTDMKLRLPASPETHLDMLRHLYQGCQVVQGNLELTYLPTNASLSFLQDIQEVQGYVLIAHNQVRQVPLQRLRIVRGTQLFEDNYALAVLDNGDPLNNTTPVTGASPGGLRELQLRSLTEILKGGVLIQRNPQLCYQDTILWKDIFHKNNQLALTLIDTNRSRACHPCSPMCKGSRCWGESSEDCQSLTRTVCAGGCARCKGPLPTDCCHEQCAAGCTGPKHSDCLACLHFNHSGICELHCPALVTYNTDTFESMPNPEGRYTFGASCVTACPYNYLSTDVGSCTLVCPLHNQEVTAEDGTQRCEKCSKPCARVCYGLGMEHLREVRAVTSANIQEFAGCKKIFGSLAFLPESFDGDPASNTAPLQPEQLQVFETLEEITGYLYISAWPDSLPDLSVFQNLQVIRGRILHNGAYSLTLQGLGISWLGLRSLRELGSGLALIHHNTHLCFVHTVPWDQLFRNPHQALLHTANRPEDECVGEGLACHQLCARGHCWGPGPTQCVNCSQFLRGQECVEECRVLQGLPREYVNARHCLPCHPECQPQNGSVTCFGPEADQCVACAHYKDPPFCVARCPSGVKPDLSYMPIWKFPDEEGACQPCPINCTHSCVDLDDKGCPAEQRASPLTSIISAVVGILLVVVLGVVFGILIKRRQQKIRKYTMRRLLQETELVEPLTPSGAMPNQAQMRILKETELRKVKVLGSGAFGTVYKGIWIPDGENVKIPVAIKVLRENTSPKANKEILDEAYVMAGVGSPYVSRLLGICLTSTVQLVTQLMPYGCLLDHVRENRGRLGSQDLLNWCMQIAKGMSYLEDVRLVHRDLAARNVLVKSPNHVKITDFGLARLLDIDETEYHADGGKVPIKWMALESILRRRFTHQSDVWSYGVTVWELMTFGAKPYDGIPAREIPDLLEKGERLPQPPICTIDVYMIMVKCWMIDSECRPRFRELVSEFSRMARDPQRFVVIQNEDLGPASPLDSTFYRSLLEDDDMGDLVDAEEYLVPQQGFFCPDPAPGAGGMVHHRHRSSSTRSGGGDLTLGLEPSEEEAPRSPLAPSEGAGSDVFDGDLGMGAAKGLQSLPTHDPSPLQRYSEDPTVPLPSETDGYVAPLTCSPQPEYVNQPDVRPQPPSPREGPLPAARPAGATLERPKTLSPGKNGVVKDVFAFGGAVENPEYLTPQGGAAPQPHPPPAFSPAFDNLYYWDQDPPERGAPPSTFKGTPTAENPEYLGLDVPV

SMILES	viability [1]	Her2 level [2]	viability [3]	viability [4]	viability [5]	differential viability (reversal) ([6]; H69AR cells + 2 uM doxorubicin)	viability [6, 16]	viability [6, 17]	inhibition [7]	inhibition [8]	growth inhibition [9]	growth inhibition [10]	viability increase [11]	viability [12]	viability [13]	inhibition [14]	RAM network inhibition [15]
Cc1cccc(-n2ncc3c(N4CCC5(CC4)OCCO5)ncnc32)c1	106%	92.5% (inactive)	106% (inactive)	76% (inactive)	42.6% (active)	-11.1% (inactive)	53.8%	42.6%	-4.4% (inactive)	-9.33% (inactive)	-2.87% (inactive)	-15.6% (inactive)	-7.22% (inactive)	78% (inactive)	59.5% (inactive)	1.75% (inactive)	3.86% (inactive)
CCOC(=O)c1csc(NC(=O)C2CCCCC2)n1	81%	90% (inactive)	81% (inactive)	95% (inactive)	96.5% (inactive)	26.3% (inactive)	70.2%	96.5%	-1.47% (inactive)	0.83% (inactive)	-5.67% (inactive)	7.35% (inactive)	2.52% (inactive)	91.4% (inactive)	94.6% (inactive)	0.89% (inactive)	0.47% (inactive)
O=C(c1ccc2nc(N3CCOCC3)sc2c1)N1CCCC1	94%	96% (inactive)	94% (inactive)	93.6% (inactive)	108% (inactive)	18.8% (inactive)	89.4%	108%	-1.41% (inactive)	9.17% (inactive)	-2.18% (inactive)	-7.76% (inactive)	-2.73% (inactive)	99.1% (inactive)	95.4% (inactive)	-0.14% (inactive)	1.02% (inactive)
COc1cc2c(cc1OC)C(c1ccc(C)o1)CC(=O)N2 (stereo not given)	81.5%	87.5% (inactive)	81.5% (inactive)	86.2% (inactive)	89.4% (inactive)	9.42% (inactive)	80%	89.4%	-0.13% (inactive)	4.33% (inactive)	-3.98% (inactive)	1.56% (inactive)	-4.72% (inactive)	80% (inactive)	78.2% (inactive)	1.21% (inactive)	0.73% (inactive)
CCOC(=O)C1=C(C)NC(=O)NC1c1ccc(Br)s1 (stereo not given)	119%	102% (inactive)	119% (inactive)	103% (inactive)	108% (inactive)	24.9% (inactive)	83.5%	108%	-6.53% (inactive)	4.03% (inactive)	-10.5% (inactive)	-15.3% (inactive)	-0.63% (inactive)	92.8% (inactive)	89.7% (inactive)	0.86% (inactive)	3.71% (inactive)
O=C(CSc1nnc(Cn2c(=O)sc3ccccc32)n1-c1ccccc1)Nc1nccs1	97%	106% (inactive)	97% (inactive)	66.9% (inactive)	84.2% (inactive)	0.24% (inactive)	84%	84.2%	-5.73% (inactive)	-4.43% (inactive)	11.2% (inactive)	27.2% (inactive)	-3.44% (inactive)	89.5% (inactive)	90% (inactive)	2.44% (inactive)	2.05% (inactive)
COCCNC(=O)c1ccc(CS(=O)(=O)c2c(Cl)cccc2Cl)o1	84.5%	116% (inactive)	84.5% (inactive)	84% (inactive)	98.9% (inactive)	4.06% (inactive)	94.8%	98.9%	-3.47% (inactive)	-4.83% (inactive)	-17.4% (inactive)	-11.8% (inactive)	-1.73% (inactive)	103% (inactive)	93% (inactive)	1.32% (inactive)	1.21% (inactive)
CN1CCc2c(sc3c2C(=O)NC(c2cccc(OC(=O)c4cccs4)c2)N3)C1 (stereo not given)	81.5%	78.5% (inactive)	81.5% (inactive)	68% (inactive)	85.6% (inactive)	-8.95% (inactive)	94.6%	85.6%	-5.07% (inactive)	7.5% (inactive)	8.64% (inactive)	11.5% (inactive)	-4.85% (inactive)	96.3% (inactive)	93.8% (inactive)	0.215% (inactive)	4.47% (inactive)
CCOc1ccc(C2CC(c3ccccc3C)n3nc(N)nc3N2)cc1 (stereo not given)	87.5%	93.5% (inactive)	87.5% (inactive)	87.9% (inactive)	87.9% (inactive)	-14.3% (inactive)	102%	87.9%	-2.82% (inactive)	-3% (inactive)	-4.05% (inactive)	0.985% (inactive)	-1.27% (inactive)	93.8% (inactive)	83.3% (inactive)	1.23% (inactive)	5.2% (inactive)
COc1cc2c(cc1OC)CN(C(=O)CSc1nnc3scc(-c4ccccc4)n13)CC2	96%	97% (inactive)	96% (inactive)	86.7% (inactive)	85.3% (inactive)	8.16% (inactive)	77.2%	85.3%	-0.53% (inactive)	-3.77% (inactive)	16.4% (inactive)	69% (active)	-3.13% (inactive)	99.4% (inactive)	94.6% (inactive)	1.08% (inactive)	3.4% (inactive)
